The values below come from PMC5540273 (PLoS ONE, 2017).

Test systems include VRK2; WEE1; WEE2; WNK1; WNK2; WNK3; WNK4.
Holding throughout (settings): concentration: 1 μM, replicates: in singlicate; n = 1
For another experiment, the system named is T1, VEGFR2.
T1 construct: gene KDR

The subject of a further experiment is T2, VPS34.
T2 construct: gene PIK3C3

The test system of a further experiment is T3, YANK1.
T3 construct: gene STK32A
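Note: KINOMEscan kinase panel screen.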

In the case of `Cc1cnc(N)c(/C=C/c2cncc(C(=O)NCCc3ccc(Cl)cc3Cl)c2)c1.Cl` [GSK190937], the “%Inh” value in the experiment with VEGFR2 stood at 0%; in the experiment with VPS34 it was 0%; in the experiment on VRK2 it was 26%; with WEE1, 5%; in the experiment with WEE2, 0%; in the experiment with WNK1, 3%. Besides, the “%Inh” value in the experiment with WNK2 worked out at 4%; in the experiment on WNK3, 30%; in the experiment with WNK4, 4%; with YANK1 it was 0%.

Turning to `CNc1nc(-c2ccc3c(N)n[nH]c3c2)cc(N2C[C@@H](C(=O)Nc3ccccc3)CC[C@H]2C)n1` [GSK2298859], the “%Inh” value in the experiment on VEGFR2 came to 0%; with VPS34 it was 7%; with VRK2, 0%; in the experiment on WEE1, 9%; in the experiment with WEE2, 0%; with WNK1, 0%. Also, the “%Inh” value in the experiment with WNK2 worked out at 0%; in the experiment on WNK3 it was 33%; with WNK4, 29%; in the experiment on YANK1, 46%.

In the case of `CC(=O)c1c(C)c2cnc(Nc3ccc(N4CCNCC4)cn3)nc2n(C2CCCC2)c1=O`, the “%Inh” value stood at 6% in the experiment on VEGFR2; 0% in the experiment on VPS34; 0% with VRK2; 0% in the experiment on WEE1; 0% in the experiment with WEE2; 0% in the experiment on WNK1. In addition, the “%Inh” value in the experiment on WNK2 is reported as 0%; in the experiment on WNK3, 0%; with WNK4 it was 0%; in the experiment with YANK1, 16%.

For the compound `c1ccc(-c2ccnc3[nH]ccc23)cc1` [SB-693578], the “%Inh” value in the experiment on VEGFR2 was found to be 32%; in the experiment on VPS34 it was 0%; in the experiment with VRK2, 27%; in the experiment with WEE1, 10%; in the experiment with WEE2 it was 23%; with WNK1, 0%. Also, the “%Inh” value in the experiment with WNK2 is 11%; with WNK3, 48%; in the experiment on WNK4, 37%; in the experiment on YANK1, 0%.

Regarding `Cc1ccc(NC(=O)Nc2ccc(Cl)cc2)cc1-c1ccc(C(=O)Nc2ccncc2)cc1` [GSK1398472], the “%Inh” value amounted to 9% in the experiment on VEGFR2; 0% in the experiment with VPS34; 0% with VRK2; 16% in the experiment with WEE1; 5% in the experiment with WEE2; 7% in the experiment on WNK1. Moreover, the “%Inh” value in the experiment on WNK2 is listed as 0%; with WNK3, 13%; in the experiment on WNK4, 23%; in the experiment with YANK1 it was 1%.

With `Cc1ccc(NC(=O)Nc2ccc(Cl)c(C(F)(F)F)c2)cc1-c1ccc(C(=O)Nc2ccncc2)cc1` [GSK1398470], the “%Inh” value is on record as 0% in the experiment with VEGFR2; 0% in the experiment with VPS34; 8% in the experiment with VRK2; 3% in the experiment with WEE1; 10% in the experiment on WEE2; 0% in the experiment with WNK1. Further, the “%Inh” value in the experiment with WNK2 is given as 8%; with WNK3, 0%; with WNK4, 0%; with YANK1 it was 60%.

With `COc1ccc(Nc2nccc(-c3ccc(NC(=O)c4cc5cc(F)ccc5[nH]4)cc3)n2)cc1` [GSK1229496], the “%Inh” value in the experiment on VEGFR2 is given as 0%; with VPS34, 2%; in the experiment with VRK2, 0%; in the experiment on WEE1, 7%; in the experiment with WEE2 it was 0%; in the experiment on WNK1, 0%. Also, the “%Inh” value in the experiment with WNK2 turned out to be 14%; in the experiment on WNK3, 18%; with WNK4, 51%; in the experiment with YANK1, 0%.

Turning to `Cc1ccccc1-c1cc(-c2c[nH]nc2-c2ccccn2)ccn1` [GW680061], the “%Inh” value in the experiment with VEGFR2 was found to be 0%; in the experiment on VPS34 it was 0%; with VRK2, 0%; in the experiment with WEE1, 8%; with WEE2, 0%; with WNK1, 14%. The “%Inh” value stood at 14% with WNK2, 24% in the experiment on WNK3, 31% in the experiment on WNK4 and 0% with YANK1.

`COc1ccc(Nc2nccc(N3CCC(NC(=O)C(C)c4ccc(Cl)cc4)CC3)n2)cc1` (stereo not drawn) [GSK1379812]: the “%Inh” value in the experiment with VEGFR2 came to 1%; in the experiment on VPS34, 0%; in the experiment on VRK2, 0%; in the experiment with WEE1 it was 31%; with WEE2, 0%; in the experiment with WNK1 it was 0%. Further, the “%Inh” value with WNK2 came out at 0%; with WNK3 it was 47%; in the experiment with WNK4, 19%; in the experiment on YANK1, 10%.

For the compound `CS(=O)(=O)CCNCc1nc(-c2ccc3ncnc(Nc4ccc5c(cnn5Cc5ccccc5)c4)c3c2)cs1.Cl.Cl` [GW569716], the “%Inh” value worked out at 0% in the experiment with VEGFR2; 0% with VPS34; 16% with VRK2; 0% with WEE1; 5% with WEE2; 5% with WNK1. The “%Inh” value was found to be 3% in the experiment on WNK2, 0% in the experiment on WNK3, 62% with WNK4 and 3% in the experiment on YANK1.

As to `COC(=O)c1cccc(NC(=O)NC2CCN(c3ccnc(Nc4ccc(OC)cc4)n3)C2)c1` (stereo not drawn) [GSK1379746], the “%Inh” value with VEGFR2 is 0%; with VPS34, 0%; with VRK2 it was 0%; in the experiment on WEE1, 7%; in the experiment with WEE2 it was 0%; with WNK1, 11%. For the same compound, the “%Inh” value with WNK2 is 4%; with WNK3 it was 51%; in the experiment on WNK4, 46%; in the experiment with YANK1, 0%.

Consider `CSc1ccc(-c2nc3n(c2-c2ccncc2)CCC3)cc1` [SKF-105561], for which the “%Inh” value in the experiment with VEGFR2 came out at 11%; in the experiment with VPS34, 19%; with VRK2, 3%; with WEE1, 0%; in the experiment on WEE2, 7%; in the experiment on WNK1, 24%. In addition, the “%Inh” value with WNK2 turned out to be 21%; in the experiment on WNK3, 30%; in the experiment with WNK4 it was 3%; in the experiment with YANK1 it was 0%.

As for `COc1ccc(CSc2nnc(-c3ccc4nccn4c3)o2)cc1C(F)(F)F`, the “%Inh” value is reported as 10% with VEGFR2; 7% in the experiment with VPS34; 7% in the experiment with VRK2; 9% in the experiment on WEE1; 0% in the experiment with WEE2; 0% in the experiment on WNK1. Moreover, the “%Inh” value is 0% in the experiment with WNK2, 0% with WNK3, 2% with WNK4 and 20% in the experiment on YANK1.

Turning to `COc1cccc(NC(=O)Nc2ccc(C)c(-c3ccc(C(=O)Nc4ccncc4)cc3)c2)c1` [GSK1398474], the “%Inh” value is 6% with VEGFR2; 0% in the experiment with VPS34; 0% in the experiment with VRK2; 11% in the experiment on WEE1; 4% with WEE2; 0% with WNK1. The “%Inh” value worked out at 0% in the experiment with WNK2, 28% with WNK3, 0% in the experiment with WNK4 and 18% in the experiment on YANK1.

With `COc1ccc(-c2coc3ccc(-c4nnc(C)o4)cc23)cc1`, the “%Inh” value in the experiment with VEGFR2 is 0%; with VPS34, 0%; with VRK2, 0%; in the experiment on WEE1, 0%; in the experiment with WEE2, 4%; in the experiment with WNK1 it was 0%. The “%Inh” value is listed as 32% in the experiment on WNK2, 0% in the experiment on WNK3, 0% in the experiment with WNK4 and 0% in the experiment on YANK1.
